In all, about 2,100 compounds went through this assay and about 760 (36%) were called active. These entries were drawn from the full list. Values without a mark were called inactive.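 The calls were made as follows: active = thallium-flux fluorescence traces judged by eye to show enhanced or reduced glutamate response, manual score 1 or -1, so both directions (some results past the limit were not filed as active); inactive = the rest, including fluorescent or raised-baseline compounds.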
Experiment: non-GIRK thallium flux modulation in mGlu8 cells, confirmation, counter-screen for GIRK activator project, cell-based, HEK-293 rmGlu8, no GIRK (AID 623868);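 also: extra codes mark interference with 3 for fluorescent and 4 for baseline rise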
Conditions: thallium flux fluorescence, at 10 µM, actives lie on both sides, codes: 1 enhancer, -1 blocker, 0 none, thallium stimulus containing EC20 glutamate

Row | SMILES | manual score
1 | Clc1ccc(/C=N/Nc2nc(Cl)nc3ccccc23)cc1 | 0
2 | CCOC(=O)Cn1c(=N)n(Cc2ccccc2F)c2ccccc21 | 0
3 | CC1(C)Cc2ccccc2-c2nnc(SCC(=O)N3CCN(c4ccccc4)CC3)n21 | 0
4 | Cc1ccccc1OCC(=O)Nc1ccccc1N1CCOCC1 | -0.5
5 | CCOC(=O)Cc1csc(NC(=S)NC(=O)c2ccc(C)cc2)n1 | 1 (active)
6 | CCn1c(=S)[nH]c2nc3c(cc2c1=O)CCCC3 | 1 (active)
7 | CC(c1ccccc1)n1c(SCC(=O)N2CC(=O)Nc3ccccc32)nc2ccccc2c1=O (stereo not drawn) | 0
8 | O=c1c2cc(F)ccc2[nH]c(=S)n1CCCN1CCOCC1 | 0
9 | CC(C)OC(=O)CC12CN3CN(C1)CC(CC(=O)OC(C)C)(C3)C2=O | 0
10 | CN1C2C=C3C(C#N)=C(N)C(C#N)(C#N)[C@@H](c4ccsc4)[C@@H]3C1CC2 (stereo partly drawn) | 0
11 | Cc1ccc(-c2n[nH]c(=S)n2/N=C/c2ccc(C)s2)cc1 | 1 (active)
12 | Cc1ccccc1NC1=C(Cl)C(=O)OC1OC(=O)c1ccco1 (stereo not drawn) | -1 (active)
13 | O=C(C1CCCN(Cc2cccs2)C1)N1CCCCCC1 (stereo not drawn) | 0
14 | Oc1c(Cl)cc(Cl)c2c1NCCC2 | 0
15 | Cn1cccc1/C=N/n1c(-c2ccc(C(C)(C)C)cc2)n[nH]c1=S | 0
16 | Cc1ccc(C2CC2C(=O)NNC(=S)Nc2cccc(C)c2)cc1 (stereo not drawn) | 1 (active)
17 | CC(=O)c1c(C(C)=O)c(C)n(-c2nc(-c3cccs3)c(C)s2)c1C | 0
18 | Cc1sc2nc(C(C)C)nc(SCC(=O)NCc3ccco3)c2c1C | 1 (active)
19 | CON(c1nc(Cl)nc(N(C)C)n1)S(=O)(=O)c1ccccc1Cl | 0
20 | COC(=O)c1c(NS(=O)(=O)Cc2ccccc2)sc2c1CCCC2 | 1 (active)
21 | COc1ccc(CNC(=O)CSCc2ccccc2Cl)cc1 | -0.5
22 | CC1(C)Cc2cccc(OCC(=O)Nc3ccccc3N3CCOCC3)c2O1 | 0
23 | Cc1ccccc1Cn1c(=N)n(CC(O)c2ccco2)c2ccccc21 (stereo not drawn) | 0

Row | SMILES | manual score
24 | Cc1cccn2c(=O)c3cc(C#N)c(=NC(=O)c4cccnc4)n(CC4CCCO4)c3nc12 (stereo not drawn) | 3
25 | O=C(Oc1c(Cl)cc(Cl)c2cccnc12)c1cccc([N+](=O)[O-])c1 | 1 (active)
26 | CCN(CC)c1ccc2cc(-c3nc4ccccc4[nH]3)c(=O)oc2c1 | 3
27 | CCN(C(=O)CSc1nc2ccccc2n1CCc1ccccc1)C1CCS(=O)(=O)C1 (stereo not drawn) | 0
28 | Cc1cccc(NC(=O)NC(=S)NC(=O)c2ccccc2)c1 | 1 (active)
29 | CC1CCN(c2ccc(/C=N/n3nnnc3N)cc2[N+](=O)[O-])CC1 | 0
30 | CC(C)CNC(=S)NC(=O)c1ccccc1Cl | 1 (active)
31 | C=CCNC(=S)Nc1nc2c(cc1C(=O)OCC)CCCC2 | 1 (active)
32 | CCOC(=O)C1=C(C)NC2=C(C(=O)CC(c3ccc(OC)c(OC)c3)C2)C1c1ccc(C)o1 (stereo not drawn) | 0
33 | CCOc1ccccc1C(=O)N1c2ccccc2Sc2ccccc21 | 0
34 | CCOc1ccc(-c2cc(C)n3nc(C(N)=O)cc3n2)cc1 | 0
35 | CCOC(=O)c1[nH]c(C)c(C(=O)NC2CCCCC2)c1C | 0
36 | Cc1ccc(-c2n[nH]c(=S)n2/N=C/c2cccs2)cc1 | 1 (active)
37 | Cc1ccc(-c2nnc(SCC(=O)Nc3cccc(C(=O)N4CCOCC4)c3)n2C)cc1 | 0
38 | COc1c(Cl)cc(Cl)cc1CNCCNCC(C)O (stereo not drawn) | 0
39 | Cc1cc(C)c2c(c1)/C(=N/NC(=S)Nc1ccc(F)cc1)CCC2 | 0
40 | CCN(Cc1ccccc1)C(c1ccccn1)c1nnnn1C1CCCCC1 (stereo not drawn) | 0
41 | CCc1cc(-c2n[nH]c(=S)n2C(C)c2ccccc2)cs1 (stereo not drawn) | 1 (active)
42 | CCOC(=O)C1CCCN(c2ncnc3c2oc2ccccc23)C1 (stereo not drawn) | 0
43 | Cc1cc(-c2n[nH]c(=S)n2/N=C/c2ccc(Br)s2)n[nH]1 | 1 (active)
44 | Cc1oc(-c2cccc(Cl)c2)nc1CN1CCC(C(=O)NCc2ccco2)CC1 | 0
45 | COc1cccc(NC(=O)Cn2cc(C#N)c3ccccc32)c1 | 0
46 | CN(C)c1nc(OCCNC(=O)COc2ccc(Cl)cc2Cl)nc(N2CCOCC2)n1 | 0

Row | SMILES | manual score
47 | CC(C)NC(=S)N/N=C/c1cc(Br)ccc1O | 1 (active)
48 | Clc1ccccc1-c1nnc2sc(CCc3ccccc3)nn12 | 0
49 | NC(=O)c1ccc(Cc2ncc(C(F)(F)F)cc2Cl)s1 | 0
50 | C=C(C)C1CC=C(C)/C(=N/NC(=O)COc2cccc(C)c2)C1 (stereo not drawn) | 0
51 | CC1(C)CC(c2nc(-c3ccc(Br)cc3)cs2)CCS1 (stereo not drawn) | 0
52 | O=C(Nc1nnc(-c2ccc(Cl)cc2)o1)c1nc2ccccc2s1 | 1 (active)
53 | NC(=O)Nc1cccc2ccccc12 | 0
54 | Cc1nnc(NC(=O)CCSc2ccccc2)s1 | 0
55 | O=C(NNC(=O)c1sccc1-n1cccc1)c1ccc(Cl)cc1 | 1 (active)
56 | Cc1nnc2n(C3CCCCC3)c(=O)c3c4c(sc3n12)COC(C)(C)C4 | -1 (active)
57 | Cc1ccc(S(=O)(=O)c2c(C)cc(C)nc2Cl)c(C)c1 | 0
58 | CC(Nc1ccc(Br)cn1)c1cc(Cl)ccc1O (stereo not drawn) | 0
59 | CC(C)(C)c1ccc(C(=O)NC(=S)Nc2nc3c(s2)CCCC3)cc1 | 1 (active)
60 | CCOC(=O)c1ccccc1NC(=O)CSc1nnc(Cc2cccn2C)n1-c1ccc(F)cc1 | 0
61 | CCCc1ccc(C(=O)N2CCN(c3ccccc3OCC)CC2)cc1 | -1 (active)
62 | CC(C)N(CCn1c(=S)[nH]c2ccccc2c1=O)C(C)C | 1 (active)
63 | O=c1[nH]c2ccccc2n1CCC1CCCCC1 | 0
64 | CC(=O)c1cccc(NC(=S)NC(=O)c2cccc(Cl)c2)c1 | 1 (active)
65 | CC(C)Sc1nc2c(c(=O)[nH]1)C(c1cccs1)C1=C(CC(C)(C)CC1=O)N2 (stereo not drawn) | -1 (active)
66 | Cn1c(=O)c2c(nc(-n3ccnc3)n2Cc2ccccc2)n(C)c1=O | 0
67 | O=C(Nc1nnc(-c2ccc(Cl)cc2)o1)c1cccc(N2C(=O)CCC2=O)c1 | 1 (active)
68 | CC(NC(=O)c1ccccc1NC(=O)CSc1nnnn1C)c1ccccc1 (stereo not drawn) | 0

Reference: PubChem BioAssay AID623868 (Vanderbilt High Throughput Screening Facility, 2012)
